Records with an inconclusive call do not appear. Activity calls are given as the source filed them. Unless noted, the call rests on the fitted dose curve; in most records, active means well fitted curve in the direction sought with a large enough effect in the repeat runs; inconclusive means weak or mixed curves; inactive means no such curve, though single readings can be large; an effect the other way counts as inactive or inconclusive.
Columns and labels:
[1] = molecular target: Thyrotropin-releasing hormone receptor (Homo sapiens) (UniProt P34981); assay: qHTS assay to identify small molecule agonists of the thyrotropin-releasing hormone receptor (TRHR) signaling pathway (AID 1346891; calls by dose curve; further: series mostly up to about 58 µM; on the % scale 0 is the no-effect control and ±100 the full control effect)
Procedure, shortened: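 TRHR-expressing HEK293 cells were plated 18 h at 37 °C/5% CO2, loaded with calcium dye 2 h at 37 °C, then given compound in DMSO; fluorescence was read kinetically for 3 min at 1 s intervals.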

[2] = Human pregnane X receptor (PXR) small molecule agonists, qHTS cell viability counter screen (AID 1346977); further: nearly all actives have a fitted effect of over 50% in size; further: potency means the concentration at half of the fitted maximal effect
Procedure, shortened: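 PXR-Luc HepG2 cells in medium with 5% charcoal-stripped FBS were pre-incubated 5hr, then exposed to compounds for 24hr at 37C. Viability was read in the same wells by CellTiter-Fluor fluorescence, reagent added after 23hr with a 1hr incubation.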

[3] = Caspase-3/7 induction in HepG2 cells by small molecules, qHTS assay (AID 1346978); further: nearly all actives have a fitted effect of over 15% in size; further: potency means the concentration at half of the fitted maximal effect; on caspase activation: on the % scale 0 is the no-effect control and ±100 the full control effect
Procedure, shortened: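 Wild-type HepG2 cells, 2,000/well, settled 5 hr at 37 C and 5% CO2, then compound-treated for 17 hr; caspase-3/7 activity read by luminescent Caspase-Glo 3/7 after 30 min at room temperature.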

[4] = Caspase-3/7 induction in CHO-K1 cells by small molecules, qHTS assay (AID 1346980); further: nearly all actives have a fitted effect of over 15% in size; further: potency means the concentration at half of the fitted maximal effect; on caspase-3/7 activation: on the % scale 0 is the no-effect control and ±100 the full control effect
Procedure, shortened: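 Wild-type CHO-K1 cells exposed to compounds for 17hr at 37 C, 5% CO2. Caspase-3/7 activity then measured by Caspase-Glo 3/7 luminescence after 30min at room temperature.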

[5] = molecular target: Nuclear receptor subfamily 1 group I member 2 (Homo sapiens) (UniProt O75469); assay: Human pregnane X receptor (PXR) small molecule agonists, qHTS assay (AID 1346982); further: nearly all actives have a fitted effect of over 35% in size; further: potency means the concentration at half of the fitted maximal effect
Procedure, shortened: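 HepG2 PXR-Luc reporter line, 5% charcoal-stripped FBS; 5 hr pre-incubation, compound (DMSO) 24 hr at 37 C/5% CO2; ONE-Glo 30 min RT; luminescence read-out.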

[6] = molecular target: Cytochrome P450 2D6 (Homo sapiens) (UniProt P10635); assay: Cytochrome P450 Family 2 Subfamily D Member 6 (CYP2D6) small molecule antagonists: luciferase reporter qHTS assay (AID 1671196); further: nearly all actives have a fitted effect of over 50% in size; further: potency means the concentration at half of the fitted maximal effect; on activity change, negative = inhibition: series mostly up to about 120 µM; on the % scale 0 is the no-effect control and ±100 the full control effect
Procedure, shortened: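 Luminogenic proluciferin substrate, CYP2D6 enzyme; 10 min RT preincubation with compound, NADPH regeneration system added, 1 h RT. Stop/detection reagent, 20 min RT, luminescence read (RLU). Signal proportional to CYP activity.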

[7] = molecular target: Cytochrome P450 2C19 (Homo sapiens) (UniProt P33261); assay: Cytochrome P450 Family 2 Subfamily C Member 19 (CYP2C19) small molecule antagonists: luciferase reporter qHTS assay (AID 1671197); further: nearly all actives have a fitted effect of over 65% in size; further: potency means the concentration at half of the fitted maximal effect
Procedure, shortened: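 CYP2C19 P450-Glo, 1536-well qHTS. Cpd + enzyme/proluciferin substrate 10 min RT; + NADPH regen, 37C 1 h; stop with luciferin detection reagent, 20 min RT, luminescence (RLU). Pos ctrl ketoconazole.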

[8] = molecular target: Cytochrome P450 1A2 (Homo sapiens) (UniProt P05177); assay: Cytochrome P450 Family 1 Subfamily A Member 2 (CYP1A2) small molecule antagonists: luciferase reporter qHTS assay (AID 1671199); further: nearly all actives have a fitted effect of over 50% in size; further: potency means the concentration at half of the fitted maximal effect
Procedure, shortened: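 Luminescence readout (relative luminescence units) after luciferin detection reagent, 20 min RT. Preceded by 1 h room-temperature CYP1A2 reaction with NADPH regeneration solution following 10 min compound preincubation with enzyme and proluciferin substrate. Furafylline positive control.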

[9] = molecular target: Voltage-gated inwardly rectifying potassium channel KCNH2 (Homo sapiens) (UniProt Q12809); assay: Human Ether-a-go-go-Related Gene (hERG) channel small molecule antagonists: fluorescence cell-based qHTS assay (AID 1671200); further: nearly all actives have a fitted effect of over 50% in size; further: potency means the concentration at half of the fitted maximal effect
Procedure, shortened: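 U2OS cells expressing the channel were plated at 1000 cells/well, incubated overnight at 37 C, then loaded with FluxOR II thallium-sensitive dye for 1 h at room temperature in the dark, with a further 10 min at room temperature before stimulation.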

[10] = Caspase-3/7 induction in CHO-K1 cells by small molecules, qHTS cell viability counter screen (AID 1346979); further: nearly all actives have a fitted effect of over 35% in size; further: potency means the concentration at half of the fitted maximal effect
Procedure, shortened: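 Wild-type CHO-K1 cells were seeded at 1,500 per well, rested 5hr at 37 C, then exposed to compounds in DMSO. After 16hr, CellTiter-Fluor reagent was added and fluorescence read 1hr later as the viability measure.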

[11] = molecular target: Cytochrome P450 3A4 (Homo sapiens) (UniProt P08684); assay: Cytochrome P450 Family 3 Subfamily A Member 4 (CYP3A4) small molecule antagonists: luciferase reporter qHTS assay (AID 1671201); further: nearly all actives have a fitted effect of over 50% in size; further: potency means the concentration at half of the fitted maximal effect
Procedure, shortened: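 P450-Glo CYP3A4 system with proluciferin substrate; compounds preincubated 10 min RT with enzyme-substrate mix, then NADPH regeneration added for 1 h RT. Detection reagent 20 min, luminescence read as relative luminescence units.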

[12] = molecular target: Nuclear receptor subfamily 1 group I member 2 (Rattus norvegicus) (UniProt Q9R1A7); assay: Rat pregnane X receptor (rPXR) activation by small molecules, qHTS assay (AID 1346983); details: rPXR luciferase reporter cells, One-Glo luminescence, 24 h; max activation: active compounds read high; further: nearly all actives have a fitted effect of over 20% in size; further: potency means the concentration at half of the fitted maximal effect
Procedure, shortened: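 Cell-based rPXR activation assay: rPXR cells, 2,000 per well, rested 5hr at 37 C, then exposed to compounds in DMSO for 24 hr at 37 C. Luciferase activity read by One-Glo luminescence after 30 min at room temperature.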

[13] = molecular target: Nuclear receptor subfamily 1 group I member 2 (Homo sapiens) (UniProt O75469); assay: CYP3A4 induction through human pregnane X receptor (PXR) by small molecules, qHTS assay (AID 1346984); further: potency means the concentration at half of the fitted maximal effect; nearly all actives have a fitted effect of over 40% in size
Procedure, shortened: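 HepG2-derived DPX-2 line carrying PXR plus a CYP3A4-promoter luciferase reporter; cells plated 5 hr, compound-exposed 24 hr at 37C. CYP3A4 activity probed with 3uM (final) Luciferin-IPA for 3hr, then luciferase read after One-Glo.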

[14] = molecular target: Nuclear receptor subfamily 1 group I member 2 (Homo sapiens) (UniProt O75469); assay: Human pregnane X receptor (PXR) activation by small molecules, qHTS assay (AID 1346985); further: nearly all actives have a fitted effect of over 40% in size; further: potency means the concentration at half of the fitted maximal effect
Procedure, shortened: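 DPX-2 cells (HepG2 co-transfected with a PXR response element and a CYP3A4-promoter luciferase construct) were seeded at 2,000 per well, rested 5 hr at 37C, then exposed to DMSO-dissolved compounds for 24 hr. Activation was read as luciferase luminescence.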

[15] = molecular target: Cytochrome P450 2C9 (Homo sapiens) (UniProt P11712); assay: Cytochrome P450 Family 2 Subfamily C Member 9 (CYP2C9) small molecule antagonists: luciferase reporter qHTS assay (AID 1671198); further: nearly all actives have a fitted effect of over 50% in size; further: potency means the concentration at half of the fitted maximal effect
Procedure, shortened: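 P450-Glo proluciferin substrate with CYP2C9 enzyme; 10 min RT preincubation, then NADPH regeneration 1 h at 37C; luciferin detection reagent 20 min RT, luminescence in relative luminescence units.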

[16] = Caspase-3/7 induction in HepG2 cells by small molecules, qHTS cell viability counter screen (AID 1346981); further: nearly all actives have a fitted effect of over 30% in size; further: potency means the concentration at half of the fitted maximal effect
Procedure, shortened: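 Fluorescence read-out of live-cell protease activity (CellTiter-Fluor) after 1 hr with reagent. This was measured in the same wells as the caspase-3/7 luminescence, on HepG2 cells exposed to DMSO-dissolved compounds for 16 hr at 37 C.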

Cytochrome P450 2C9 (Homo sapiens), sequence (P11712 whole entry, looked up): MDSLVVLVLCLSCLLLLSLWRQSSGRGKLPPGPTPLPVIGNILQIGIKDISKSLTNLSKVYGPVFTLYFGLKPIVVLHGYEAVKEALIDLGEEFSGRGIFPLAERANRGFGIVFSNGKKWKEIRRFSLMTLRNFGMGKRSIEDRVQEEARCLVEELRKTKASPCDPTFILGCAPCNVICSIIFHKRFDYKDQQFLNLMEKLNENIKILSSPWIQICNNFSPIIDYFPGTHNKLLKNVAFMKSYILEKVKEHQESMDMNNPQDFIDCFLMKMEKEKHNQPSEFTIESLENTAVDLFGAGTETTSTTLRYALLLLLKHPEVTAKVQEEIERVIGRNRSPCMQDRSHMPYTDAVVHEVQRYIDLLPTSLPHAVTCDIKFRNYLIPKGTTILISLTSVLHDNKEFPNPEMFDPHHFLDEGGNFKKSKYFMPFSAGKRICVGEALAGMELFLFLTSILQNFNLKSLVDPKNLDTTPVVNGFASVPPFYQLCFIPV
Nuclear receptor subfamily 1 group I member 2 (Homo sapiens), sequence (O75469 whole entry, looked up): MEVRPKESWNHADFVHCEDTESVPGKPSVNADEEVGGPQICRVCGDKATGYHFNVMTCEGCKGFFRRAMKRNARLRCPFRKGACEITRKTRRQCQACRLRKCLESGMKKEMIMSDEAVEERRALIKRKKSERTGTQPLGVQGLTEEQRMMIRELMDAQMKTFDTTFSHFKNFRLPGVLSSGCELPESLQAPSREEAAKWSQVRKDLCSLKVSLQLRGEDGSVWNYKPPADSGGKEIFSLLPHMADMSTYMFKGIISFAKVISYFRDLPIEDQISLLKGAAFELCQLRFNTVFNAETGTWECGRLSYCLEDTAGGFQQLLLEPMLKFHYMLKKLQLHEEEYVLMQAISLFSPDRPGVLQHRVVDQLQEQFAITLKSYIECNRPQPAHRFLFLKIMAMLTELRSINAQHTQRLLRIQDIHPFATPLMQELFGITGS
Cytochrome P450 2C19 (Homo sapiens), sequence (P33261 whole entry, looked up): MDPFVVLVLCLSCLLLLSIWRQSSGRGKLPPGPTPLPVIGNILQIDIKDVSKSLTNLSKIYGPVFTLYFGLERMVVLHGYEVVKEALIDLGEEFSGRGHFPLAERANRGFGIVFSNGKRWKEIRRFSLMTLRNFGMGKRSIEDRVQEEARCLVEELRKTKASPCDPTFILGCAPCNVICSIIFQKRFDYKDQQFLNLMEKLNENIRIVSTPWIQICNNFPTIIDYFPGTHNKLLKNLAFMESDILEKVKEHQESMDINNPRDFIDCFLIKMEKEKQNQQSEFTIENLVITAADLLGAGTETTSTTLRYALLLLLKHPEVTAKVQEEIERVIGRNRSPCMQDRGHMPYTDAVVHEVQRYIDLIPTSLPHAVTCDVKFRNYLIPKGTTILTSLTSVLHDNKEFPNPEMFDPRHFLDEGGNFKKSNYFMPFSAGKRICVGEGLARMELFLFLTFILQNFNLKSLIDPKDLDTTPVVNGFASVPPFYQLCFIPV
Thyrotropin-releasing hormone receptor (Homo sapiens), sequence (P34981 whole entry, looked up): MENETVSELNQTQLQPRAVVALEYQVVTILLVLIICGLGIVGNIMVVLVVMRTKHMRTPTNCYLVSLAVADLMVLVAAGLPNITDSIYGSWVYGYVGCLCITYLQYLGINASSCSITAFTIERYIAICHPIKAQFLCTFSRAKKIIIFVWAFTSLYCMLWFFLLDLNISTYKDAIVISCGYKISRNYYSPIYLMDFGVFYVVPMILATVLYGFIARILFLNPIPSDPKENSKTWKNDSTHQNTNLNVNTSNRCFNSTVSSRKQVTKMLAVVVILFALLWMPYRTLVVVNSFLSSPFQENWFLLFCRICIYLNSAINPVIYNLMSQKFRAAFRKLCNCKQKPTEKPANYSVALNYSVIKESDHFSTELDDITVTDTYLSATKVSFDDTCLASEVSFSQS
Cytochrome P450 3A4 (Homo sapiens), sequence (P08684 whole entry, looked up): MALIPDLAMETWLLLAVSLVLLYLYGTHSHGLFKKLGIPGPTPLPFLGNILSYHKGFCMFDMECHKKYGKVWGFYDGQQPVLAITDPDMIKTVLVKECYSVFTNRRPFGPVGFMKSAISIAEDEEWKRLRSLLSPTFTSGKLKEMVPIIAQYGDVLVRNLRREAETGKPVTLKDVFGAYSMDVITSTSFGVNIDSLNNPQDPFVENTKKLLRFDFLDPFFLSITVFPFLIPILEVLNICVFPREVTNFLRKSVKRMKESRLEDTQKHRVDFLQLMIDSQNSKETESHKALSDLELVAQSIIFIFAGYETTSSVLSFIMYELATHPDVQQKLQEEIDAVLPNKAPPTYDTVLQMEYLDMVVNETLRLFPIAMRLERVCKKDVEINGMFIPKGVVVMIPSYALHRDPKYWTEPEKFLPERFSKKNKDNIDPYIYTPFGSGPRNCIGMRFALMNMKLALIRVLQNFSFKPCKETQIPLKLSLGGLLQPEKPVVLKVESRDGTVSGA
Cytochrome P450 1A2 (Homo sapiens), sequence (P05177 whole entry, looked up): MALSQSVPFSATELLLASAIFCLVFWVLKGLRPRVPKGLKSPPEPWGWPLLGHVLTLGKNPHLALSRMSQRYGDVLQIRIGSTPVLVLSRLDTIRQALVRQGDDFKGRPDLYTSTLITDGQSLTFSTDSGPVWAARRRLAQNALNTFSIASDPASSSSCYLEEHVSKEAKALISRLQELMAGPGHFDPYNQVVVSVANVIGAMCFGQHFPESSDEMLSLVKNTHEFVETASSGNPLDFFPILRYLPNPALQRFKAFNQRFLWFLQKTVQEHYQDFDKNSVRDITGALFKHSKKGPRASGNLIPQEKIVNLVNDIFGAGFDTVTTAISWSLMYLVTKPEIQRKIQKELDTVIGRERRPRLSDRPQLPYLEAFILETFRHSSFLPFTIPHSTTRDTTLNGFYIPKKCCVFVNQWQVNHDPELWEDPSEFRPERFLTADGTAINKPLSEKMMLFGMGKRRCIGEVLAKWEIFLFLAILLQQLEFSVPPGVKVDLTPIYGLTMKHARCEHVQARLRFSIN
Cytochrome P450 2D6 (Homo sapiens), sequence (P10635 whole entry, looked up): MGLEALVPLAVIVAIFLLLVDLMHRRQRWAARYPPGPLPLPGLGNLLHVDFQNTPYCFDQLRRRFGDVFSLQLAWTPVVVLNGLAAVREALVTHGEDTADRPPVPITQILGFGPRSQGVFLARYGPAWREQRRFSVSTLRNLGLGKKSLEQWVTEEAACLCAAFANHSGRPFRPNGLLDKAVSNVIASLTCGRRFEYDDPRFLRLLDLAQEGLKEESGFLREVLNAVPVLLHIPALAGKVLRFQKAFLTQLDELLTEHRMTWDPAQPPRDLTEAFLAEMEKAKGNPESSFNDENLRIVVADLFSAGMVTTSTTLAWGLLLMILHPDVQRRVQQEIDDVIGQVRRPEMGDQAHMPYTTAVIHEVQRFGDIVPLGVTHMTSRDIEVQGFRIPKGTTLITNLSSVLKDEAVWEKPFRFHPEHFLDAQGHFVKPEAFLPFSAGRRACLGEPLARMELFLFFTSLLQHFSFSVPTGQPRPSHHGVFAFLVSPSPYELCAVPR
Voltage-gated inwardly rectifying potassium channel KCNH2 (Homo sapiens), sequence (Q12809 whole entry, looked up): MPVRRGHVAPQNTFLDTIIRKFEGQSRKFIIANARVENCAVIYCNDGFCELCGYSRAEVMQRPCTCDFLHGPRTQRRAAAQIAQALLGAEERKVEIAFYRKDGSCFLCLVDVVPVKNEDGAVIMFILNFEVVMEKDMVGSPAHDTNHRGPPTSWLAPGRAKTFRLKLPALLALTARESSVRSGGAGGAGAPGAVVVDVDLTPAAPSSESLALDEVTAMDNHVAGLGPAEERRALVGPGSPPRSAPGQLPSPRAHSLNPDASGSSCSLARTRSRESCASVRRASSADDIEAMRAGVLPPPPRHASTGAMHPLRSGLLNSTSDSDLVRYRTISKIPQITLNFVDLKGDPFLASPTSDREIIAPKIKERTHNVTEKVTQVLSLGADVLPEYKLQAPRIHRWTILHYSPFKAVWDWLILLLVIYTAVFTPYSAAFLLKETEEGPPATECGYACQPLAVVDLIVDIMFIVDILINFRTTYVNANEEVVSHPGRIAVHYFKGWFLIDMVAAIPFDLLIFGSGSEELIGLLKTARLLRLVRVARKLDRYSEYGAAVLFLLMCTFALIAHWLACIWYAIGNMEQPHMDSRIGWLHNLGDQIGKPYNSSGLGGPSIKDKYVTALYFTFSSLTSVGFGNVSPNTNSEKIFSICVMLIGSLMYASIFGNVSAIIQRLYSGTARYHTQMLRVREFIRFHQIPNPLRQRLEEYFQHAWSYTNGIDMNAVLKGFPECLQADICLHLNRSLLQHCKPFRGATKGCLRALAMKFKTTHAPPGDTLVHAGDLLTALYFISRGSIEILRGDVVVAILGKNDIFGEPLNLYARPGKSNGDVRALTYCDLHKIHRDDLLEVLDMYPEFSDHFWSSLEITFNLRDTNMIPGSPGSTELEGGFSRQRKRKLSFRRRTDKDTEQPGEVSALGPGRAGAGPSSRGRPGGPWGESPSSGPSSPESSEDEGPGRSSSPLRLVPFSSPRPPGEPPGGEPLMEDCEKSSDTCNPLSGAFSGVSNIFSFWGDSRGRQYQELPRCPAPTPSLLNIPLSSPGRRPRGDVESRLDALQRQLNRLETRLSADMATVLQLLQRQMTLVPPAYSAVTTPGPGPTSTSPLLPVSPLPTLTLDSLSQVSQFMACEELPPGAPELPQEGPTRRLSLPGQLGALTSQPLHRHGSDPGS
Nuclear receptor subfamily 1 group I member 2 (Rattus norvegicus), sequence (Q9R1A7 whole entry, looked up): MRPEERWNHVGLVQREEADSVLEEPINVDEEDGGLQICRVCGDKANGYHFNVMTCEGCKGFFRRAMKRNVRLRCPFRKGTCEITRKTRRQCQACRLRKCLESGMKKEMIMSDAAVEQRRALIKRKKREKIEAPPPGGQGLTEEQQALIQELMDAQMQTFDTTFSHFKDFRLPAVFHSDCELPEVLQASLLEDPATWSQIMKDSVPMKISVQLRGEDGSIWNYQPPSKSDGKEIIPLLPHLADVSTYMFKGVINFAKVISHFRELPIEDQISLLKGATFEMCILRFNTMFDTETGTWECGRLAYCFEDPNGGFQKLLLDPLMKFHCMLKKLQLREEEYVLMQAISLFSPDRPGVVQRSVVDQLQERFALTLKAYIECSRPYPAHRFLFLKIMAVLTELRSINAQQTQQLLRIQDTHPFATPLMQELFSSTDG

O=C1c2ccccc2C(=O)C1c1nc2ccccc2c(Br)c1O
active: Potency [5] 61.1 µM | Potency [8] 10 µM
inactive: Potency [1] | Potency [2] | Potency [3] | Potency [4] | Potency [6] | Potency [7] | Potency [9]

CCCC(=O)C(=O)O
active: Potency [6] 35.6 µM
inactive: Potency [1] | Potency [2] | Potency [3] | Potency [10] | Potency [4] | Potency [5] | Potency [7] | Potency [9] | Potency [11]

CCCC(C(=O)OCCN(CC)CC)(c1ccccc1)c1ccccc1
inactive: Potency [1] | Potency [3] | Potency [4] | Potency [8]
active: Potency [2] 26.6 µM | Potency [5] 10.6 µM | Potency [12] 22.4 µM | Potency [13] 10 µM | Potency [14] 15.8 µM | Potency [6] 0.275 µM | Potency [7] 21.9 µM | Potency [15] 13.8 µM | Potency [9] 8.49 µM

CCOC(=O)c1ccc(I)cc1
active: Potency [7] 80.4 µM | Potency [8] 10.1 µM
inactive: Potency [1] | Potency [2] | Potency [3] | Potency [10] | Potency [4] | Potency [5] | Potency [6] | Potency [9]

O=C1CCCCCCCCCCOCCCCO1
active: Potency [8] 35.6 µM
inactive: Potency [1] | Potency [2] | Potency [3] | Potency [10] | Potency [16] | Potency [5] | Potency [6]

CN1CC(=O)N2[C@H](c3ccc4c(c3)OCO4)c3[nH]c4ccccc4c3C[C@@H]2C1=O
inactive: Potency [1] | Potency [2] | Potency [3] | Potency [4] | Potency [16] | max activation [12] 0.614% | Potency [6] | Potency [7] | Potency [9]

CCCCC(CC)CN (stereo not drawn)
active: Potency [6] 36.2 µM
inactive: Potency [1] | Potency [2] | Potency [3] | Potency [10] | Potency [4] | Potency [7] | Potency [9] | Potency [11]

Cc1cc(=O)c2c(O)c3c(O)cc(=O)c4c3c3c(cc(O)c1c23)C(C)(C)C=4O
inactive: activation [1] 12.7% [at 11.8 µM] | caspase activation [3] -2.97% [at 19 µM] | caspase-3/7 activation [4] -1.78% [at 19 µM] | activity change, negative = inhibition [6] -16.7% [at 23.6 µM] | Potency [7] | Potency [8] | activity change, negative = inhibition [9] -4.56% [at 15.8 µM]
active: Potency [2] 0.73 µM | Potency [10] 2.59 µM

CCCCCCCCCCC(=O)O
inactive: Potency [1] | Potency [2] | Potency [3] | Potency [4] | Potency [16] | Potency [6] | Potency [8] | Potency [9] | Potency [11]

CN1C(=O)N(c2ccccc2Br)Cc2cnc(Nc3ccc4c(c3)OCC(CO)O4)nc21 (stereo not drawn)
inactive: Potency [1]
active: Potency [2] 30.6 µM | Potency [3] 6.11 µM | Potency [10] 24.3 µM | Potency [5] 0.0154 µM | Potency [7] 7.1 µM | Potency [8] 28.3 µM | Potency [9] 43.6 µM

CC1CC(C)C(=O)C1=O (stereo not drawn)
inactive: Potency [1] | Potency [2] | Potency [3] | Potency [4] | Potency [16] | Potency [5] | Potency [6] | Potency [7] | Potency [15] | Potency [8] | Potency [9] | Potency [11]

COc1cc(N)c(Cl)cc1C(=O)NC1CCN(CCCOc2ccc(F)cc2)CC1OC (stereo not drawn)
inactive: Potency [1] | Potency [3] | Potency [4] | Potency [5] | max activation [12] -2.9% | Potency [14] | Potency [15] | Potency [8]
active: Potency [2] 29.8 µM | Potency [7] 15.5 µM

COc1cc(C(=O)NC2CCN(C)CC2)ccc1Nc1ncc2c(n1)N(C1CCCC1)CC(F)(F)C(=O)N2C
inactive: Potency [1] | Potency [6] | Potency [8] | Potency [9]
active: Potency [2] 8.88 µM | Potency [3] 22.3 µM | Potency [10] 0.499 µM | Potency [16] 15.8 µM | Potency [5] 19.9 µM | Potency [7] 51.7 µM | Potency [15] 29.1 µM

CCOC(=O)C1=C(C)NC(C)=C(C(=O)OC)C1c1cccc(Cl)c1Cl (stereo not drawn)
inactive: Potency [1] | Potency [2] | Potency [3] | Potency [4] | Potency [9]
active: Potency [10] 13.3 µM

CC(C)C[C@H](NC(=O)[C@H](CCc1ccccc1)NC(=O)CN1CCOCC1)C(=O)N[C@@H](Cc1ccccc1)C(=O)N[C@@H](CC(C)C)C(=O)[C@@]1(C)CO1
inactive: Potency [1] | Potency [6] | Potency [7] | Potency [8] | Potency [9]
active: Potency [2] 0.075 µM | Potency [3] 0.266 µM | Potency [10] 0.0944 µM | Potency [4] 0.0473 µM | Potency [5] 0.0376 µM

Cc1cc(O)ccc1O
active: Potency [10] 31 µM | Potency [7] 25.5 µM
inactive: Potency [1] | Potency [2] | Potency [3] | Potency [4] | Potency [6] | Potency [8] | Potency [9]

CN(C(=O)CN(CCO)CC(=O)N(C)C(C)(C)Cc1ccccc1)C(C)(C)Cc1ccccc1
active: Potency [5] 2.37 µM | Potency [14] 8.91 µM | Potency [6] 4.36 µM | Potency [15] 30.9 µM
inactive: Potency [1] | Potency [2] | Potency [3] | Potency [4] | Potency [8] | Potency [9]

O=c1cc(-c2ccccc2)oc2ccc3ccccc3c12
active: Potency [10] 54.5 µM | Potency [5] 2.43 µM | Potency [6] 5.64 µM | Potency [7] 3.56 µM | Potency [8] 5.64 µM | Potency [11] 17.8 µM
inactive: Potency [1] | Potency [2] | Potency [3] | Potency [4] | Potency [9]

C[C@H]1C[C@H](O)c2ccsc2S1(=O)=O
inactive: Potency [1] | Potency [2] | Potency [3] | Potency [4] | Potency [5] | Potency [6] | Potency [7] | Potency [15] | Potency [9] | Potency [11]

Reference: PubChem BioAssay (Tox21)
